Sampled rows, rich in hits. Any-hit rate of the full collection: about 8%.
Lassa entry inh: blocks Lassa virus binding to or entry into cells. Lassa virus pseudotype entry inhibition, cell reporter. Potency, µM (doses to about 37.9 µM), usual class: inhibitors. 1.2% of 300,000 active. AID 540256; calls by dose curve; tested in HEK293 cells; further: nearly all actives have a fitted effect of over 50% in size
FMDV inh: antivirals against foot and mouth disease virus | AID 1159524 | FMDV antiviral cell-based qHTS | Potency, µM (series often up to 57.9 µM), hits mostly inhibitors | 1.2% of 410,000 active; calls by dose curve; tested in HEK293T cells; further: read-out not given here; nearly all actives have a fitted effect of over 45% in size
HCMV inh: human cytomegalovirus inhibition | activity change, negative = inhibition, % at 57.5 µM | HFF cells, HCMV-luciferase reporter, 72 h; hits give low values | 4.5% of 410,000 active; in the data active means activity change below about -60%; inconclusive means no clear call, values can overlap the other calls; inactive means above about -39%
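After 16 h attachment at 37C, HFF cells received test compound and HCMV-luciferase (1 PFU/cell); reporter luminescence read 72 h later, data normalized against buffer-only and known inhibitor Salinomycin.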
HCV inhibitor: HCV inhibition; Potency, µM (titrated, usually from 41.8 µM), most hits filed as inhibitors; Huh7.5.1 HCVcc-Cre infection, luciferase reporter, 44 h; AID 651820; 3.4% of 340,000 active; active means well fitted inhibition curve with a large enough effect; inconclusive means small, poorly fitted or top-dose-only effect, or another doubt; inactive means no such curve, though single readings can be large or run the other way
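Reporter virus HCVcc-Cre (~0.5 moi) infects cells exposed to compound; seeding density 1,000 cells/well with 4 h settling beforehand. Luminescence, 15 sec read, taken 44 h post-infection following a 15 min RT substrate incubation.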
Marburg entry inh: blocks Marburg virus binding to or entry into cells; Marburg virus pseudotyped entry inhibition, cell reporter; Potency, µM (titrated, usually from 37.8 µM), most hits filed as inhibitors; 1.8% of 300,000 active; calls by dose curve; tested in HEK293 cells
SARS PLpro yeast: inhibitors of SARS-CoV papain-like protease in yeast. S. cerevisiae expressing SARS-CoV PLpro, growth rescue. Potency, µM (top dose mostly 32.9 µM), actives largely listed as activators. 0.19% of 330,000 active; calls by dose curve; further: nearly all actives have a fitted effect of over 55% in size
Hits are given with their value; i = inactive; ? = inconclusive; nt = no result shown; [ ] = remark or other dose.

SMILES	Lassa entry inh	FMDV inh	HCMV inh	HCV inhibitor	Marburg entry inh	SARS PLpro yeast
Oc1cc(-c2ccncc2)cc2cccnc12	nt	i	-97	nt	nt	i
CC(C)CN1CC[C@@]2(CCCN(C(=O)c3cnccn3)C2)C1	nt	i	nt	nt	nt	nt
Cc1cnc(SCc2ccccn2)nc1C1CCCN(C(=O)c2coc3c2C(=O)CCC3)C1 (stereo not given)	nt	i	nt	nt	nt	nt
CCOC(=O)c1sc(=S)n(C)c1NC(=O)c1ccc(OC)cc1	i	i	i	i	i	i
CCOc1ccccc1CNC(=O)C1CCN(Cc2cc3ccccc3n2Cc2ccccc2)CC1	i	i	i	nt	nt	nt
O=C(Nc1ccc(Oc2cccnc2)nc1)c1ccc(C(F)(F)F)cc1	i	?	-71.7	2.24µM	5.62µM	i
FC(F)(F)c1nc2nc(Cl)c(Cl)nc2[nH]1	nt	i	i	nt	nt	nt
CCCOC(=O)Nc1ccc([As](=O)(O)O)cc1NC(=O)OCCC	i	i	-80	i	i	i
O=C(Nc1ccccc1C(=O)Nc1ccccc1)c1ccco1	i	i	i	i	i	i
Cc1cc(C)cc(NC(=O)c2cn3c4c(ccc(Cl)c4c2=O)OC(C)C3)c1 (stereo not given)	i	i	i	nt	nt	nt
c1ccc2c[n+](CCCCCCCCCC[n+]3ccc4ccccc4c3)ccc2c1	nt	nt	-80.6	nt	nt	nt
CC1(C)N=C(N)N=C(N)N1c1ccc(Oc2ccc(Cl)cc2)c(Cl)c1	?	i	-100	?	?	i
COc1ccc(-n2c(-c3ccco3)n[nH]c2=S)cc1	i	i	i	i	i	i
C[C@@]12C(=O)N(c3cccc(F)c3)C(=O)N1[C@@H]1c3ccccc3OC[C@@H]1[C@H]2c1ccccc1	nt	?	-101	?	nt	i
Oc1cc(Nc2ccncc2)cc2cccnc12	nt	i	i	nt	nt	i
FC(F)(F)c1cccc(-c2nc3nc(Cl)c(Cl)nc3[nH]2)c1	nt	i	nt	11.2µM	nt	i
Cc1ccc(Sc2c(C)nn(C(C)(C)C)c2OC(=O)CC(C)C)cc1	i	?	i	nt	i	nt
COc1ccc(C(=O)[C@]2(C)C=C(c3ccc(OC)cc3)[C@H](C)C2)cc1	nt	nt	nt	nt	i	nt
CN(C)c1ccc(-c2cc(O)c3ncccc3c2)cc1	nt	i	-97	nt	nt	i
Cc1cccc(N/C=C/C(=O)c2ccc(Cl)cc2)c1	nt	i	i	i	nt	i
COc1ccccc1Nc1cc(C)nc2nc(-c3ccccc3)nn12	i	i	-86	nt	nt	nt
Cc1c(CN(C)C(=O)c2sc3cc(Cl)ccc3c2Cl)cnn1C	i	i	-84	22µM	?	i
O=C(Nc1ccc(Oc2ccccc2)cc1)C1CCCN(c2ncccn2)C1 (stereo not given)	i	i	-71.6	i	i	i
CCCCN(CC)CCNC(=O)c1c(C)oc2ncnc(N3CCOCC3)c12	i	i	i	nt	nt	nt
Cc1cc(C)cc(NC(=O)c2sc3nc[nH]c(=O)c3c2C)c1	i	i	i	nt	nt	nt
SMILES	Lassa entry inh	FMDV inh	HCMV inh	HCV inhibitor	Marburg entry inh	SARS PLpro yeast
CCS(=O)(=O)c1ccc2oc(SCC(=O)NCCC3=CCCCC3)nc2c1	i	?	-103	i	?	i
CCN(CC)S(=O)(=O)c1ccc2oc(SCC(=O)Nc3cc(C)on3)nc2c1	?	i	?	6.3µM	?	i
CCN(C(=O)COC(=O)c1cc(-c2cccs2)nc2ccccc12)C1CCS(=O)(=O)C1 (stereo not given)	i	i	i	11µM	i	i
Cc1ccc(-c2nnc(SCCC(=O)N3CCOCC3)o2)cc1	?	i	-101	i	i	i
CCCC(=O)NCCc1c(I)[nH]c2ccc(OC)cc12	nt	i	nt	nt	nt	nt
N=c1n(CCN2CCCCC2)c2ccccc2n1CC(O)c1ccc(Cl)c(Cl)c1 (stereo not given)	?	nt	-97.2	12.6µM	5.8µM	i
Cc1c(C(=O)N2CCCC(C)C2)sc2ncnc(NCCN3CCCCC3)c12 (stereo not given)	nt	i	nt	nt	nt	nt
CCOC(=O)c1ccc(NC(=O)CSc2cc(-c3ccccc3)nc(C)n2)cc1	i	i	i	nt	?	nt
C=CC(=O)Nc1cc2c(Nc3ccc(F)c(Cl)c3)ncnc2cc1OCCCN1CCOCC1	nt	nt	i	nt	nt	nt
COc1ccc2c(c1)OC[C@H]1[C@H]2N2C(=O)c3cc(F)ccc3NC(=O)[C@@]2(C)[C@H]1c1ccccc1	nt	i	i	11µM	nt	i
O=C(c1cc([N+](=O)[O-])ccc1N1CCOCC1)N1CCN(c2ccccc2)CC1	nt	nt	-87	nt	nt	i
Cn1ccc2cc(-c3ccc4ncnc(NCc5cccnc5)c4c3)ccc21	nt	nt	nt	nt	nt	i
COC(=O)/C=C1/N/C(=N\c2nc(C)cc(C)n2)N(c2cccc(C)c2)C1=O	?	28µM	?	i	i	i
CC(C)(C)c1ccc(Oc2ccc(NC(=O)c3ccco3)cn2)cc1	nt	?	-103.4	7.94µM	nt	i
O=C1CC(=C(c2ccccc2)c2ccccc2)C(=O)N1CCCCN1CCN(c2cccc(Cl)c2)CC1	?	?	i	11µM	?	i
O=[N+]([O-])c1ccc(-[n+]2c(-c3ccccc3)cc(-c3ccccc3)cc2-c2ccccc2)cc1	nt	i	?	i	nt	i
COc1ccc(CN2C(=O)C(n3ccc4ccccc43)c3ccccc32)cc1 (stereo not given)	nt	nt	i	nt	nt	nt
CNC(=O)COC(=O)c1ccccc1NC(=O)c1ccco1	nt	i	-100.8	i	nt	i
Cc1ccc(C)c(C(=O)COC(=O)c2cc([N+](=O)[O-])ccc2N2CCOCC2)c1	i	i	i	?	i	i
CCOC(=O)c1cc(CC)sc1NC(=O)c1cc(OCC)c(OCC)c(OCC)c1	i	i	i	2.82µM	i	i
COCCCNC(=O)C1CCN(C(=O)c2ccc(-n3ccc4ccccc43)s2)CC1	?	i	i	nt	nt	nt
N=c1n(CCN2CCCCC2)c2ccccc2n1CC(=O)c1ccc(Cl)c(Cl)c1	i	?	i	?	8.91µM	i
COc1ccccc1CNC(=O)CSC1=NCCS1	i	i	-61.3	i	i	i
Cc1c(NC(=O)CN2C(=O)NC3(CCCC3)C2=O)c(=O)n(-c2ccccc2)n1C	i	i	-101	i	i	i
CCCCNS(=O)(=O)c1ccc2nc(-c3cccnc3)cc(C(=O)NCCC)c2c1	i	i	-66	nt	nt	nt
CSc1ccc(COC(=O)c2cc([N+](=O)[O-])ccc2N2CCOCC2)cc1	?	i	-83	?	?	i
CCCCSc1nc(-c2ccc(OC)cc2)ccc1C#N	i	i	i	nt	?	nt
O=C(COc1ccc(F)cc1)NCc1ccc2c(c1)CCN2C(=O)c1ccc(F)cc1	?	i	i	nt	nt	nt
